# Measurements as given in PubChem BioAssay AID686978 (National Center for Advancing Translational Sciences (NCATS), 2013).
# Out of some 420,000 compounds screened, about 64,000 (15%) were called active. Not shown: some 27% with an inconclusive outcome. Calls come from the whole dose curve; as a rule, active = well fitted inhibition curve with a large enough effect; inconclusive = small, poorly fitted or top-dose-only effect; inactive = flat fitted curve, though single readings scatter. These entries were drawn from the full list. Entries that show only a call come without a potency.
# Experiment: qHTS for Inhibitors of human tyrosyl-DNA phosphodiesterase 1 (TDP1): qHTS in cells in absence of CPT; note: nearly all actives have a fitted effect of over 55% in size
# Conditions: DT40 Tdp1-/- hTDP1 cells, no CPT, ATP luminescence, 48 h; activity change, negative = growth inhibition: at 46.2 µM (top of the series)
# Outline: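 Cells were dispensed at 400 per well, compounds added by pin tool, plates incubated ≥48 hr at 37 °C, then CellTiter-Glo added for 30 min at room temperature before luminescence reading. Line: DT40 Tdp1-/- complemented with hTDP1; camptothecin omitted.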
# Potency is the fitted concentration of half-maximal effect.
row,SMILES,Potency
1,COc1cccc(COC(=O)C2CCN(S(=O)(=O)c3cccs3)CC2)c1OC,inactive
2,COc1cc(N2C(=O)c3ccccc3C2=O)c(Cl)cc1C(=O)OCC(=O)N1CCOCC1,inactive
3,C=CCNC(=O)CCCOc1cccc(C)c1,inactive
4,COc1ccc(-c2nc3cnccn3c2NC(C)(C)CC(C)(C)C)cc1O,18.4 µM (active)
5,CCn1cc(CN2CCCC(CNS(=O)(=O)Cc3ccccc3)C2)cn1 (stereo not given),inactive
6,CCc1ccc(C(=O)NC(=S)Nc2ccccc2N2CCOCC2)cc1,inactive
7,CC(=O)Nc1ccc(S(=O)(=O)N(CCc2ccccc2)CC(=O)N/N=C/c2ccc(C(=O)O)cc2)cc1,inactive
8,CC(=O)c1ccc(S(=O)(=O)Nc2ccc(-c3ccc4nncn4n3)cc2)cc1,inactive
9,O=C(Cc1ccccc1)N1CCN(S(=O)(=O)c2ccc([N+](=O)[O-])cc2)CC1,inactive
10,CCC(=O)Nc1ccc2c(c1)nc(CCN1CCN(c3ccccn3)CC1)n2C,inactive
11,O=c1onc(-c2cccs2)n1Cc1ccccc1,inactive
12,O=C(c1ccc2c(c1)OCO2)N1CCNc2ccccc2C1,inactive
13,Nc1nonc1-c1nc2ccccc2n1Cc1ccc(F)cc1,20.6 µM (active)
14,Cc1ccc(-n2ncc3c(=O)[nH]cnc32)c(C)c1,inactive
15,CCC(C)(C)c1ccc(Oc2ccc(NC(=O)COC(=O)C3=COCCO3)cc2)cc1,25.9 µM (active)
16,C/C(=N\NC(=S)NCc1ccccc1)C1CCCCC1,6.51 µM (active)
17,CCCCn1c(N)c(N(CC)C(=O)/C=C/c2ccco2)c(=O)[nH]c1=O,inactive
18,CCC(=O)Nc1ccc(C(=O)CSc2nnc(CNc3ccc(Cl)cc3)o2)cc1OC,12.6 µM (active)
19,Cc1ccc(NC(=O)CSc2nc3c([nH]c4ccccc43)c(=O)n2-c2ccccc2)c(C)c1,16.4 µM (active)
20,O=C(c1cc2ccccc2s1)N1CCN(c2ccccn2)CC1,inactive
21,CCCc1nnc(SCC(=O)N2C(C)CCCC2C)n1CC (stereo not given),inactive
22,COCCN(CCOC)c1nc(N)c2c(N)nc3c(c2c1C#N)CC(=O)N3Cc1ccc(Cl)cc1,inactive
23,COc1ccc(OC)c(S(=O)(=O)n2c([N+](=O)[O-])cnc2C)c1,inactive
24,COc1ccc(-c2cc(C(F)(F)F)nc(S(C)(=O)=O)n2)cc1OC,5.17 µM (active)
25,CSc1nc(C)nc(C2CC2)c1C#N,inactive

row,SMILES,Potency
1,COc1cc(NC(=O)CSC(=S)N2CCCC2)c(OC)cc1Cl,14.6 µM (active)
2,Cc1cc(C(F)(F)F)nn1-c1nc(-c2ccco2)cc(C(F)(F)F)n1,inactive
3,O=C(NCc1cccs1)c1ccc(CS(=O)Cc2ccccc2Cl)o1 (stereo not given),inactive
4,Cc1noc(C)c1CSc1nnc2ccc3ccccc3n12,inactive
5,O=C(Nc1ccncc1)c1cc(-c2ccccn2)nc2ccc(Br)cc12,inactive
6,CCOc1ccc(NC(=S)N2CCC(NC(=O)c3ccccc3)CC2)cc1,inactive
7,C/C(CC(=O)N1CCN(C=O)CC1)=N\NC(=O)c1ccc(Br)cc1,inactive
8,COc1ccc(-c2noc(CNC(=O)C(C)Oc3ccccc3)n2)cc1 (stereo not given),inactive
9,Cc1ccc(SCCN2C(=O)NC(C)(C)C2=O)cc1,inactive
10,Cn1c(=O)c(CCc2ccccc2)nc2cnc(Nc3ccccc3)nc21,inactive
11,FC(F)(F)c1ccccc1-c1nc(-n2ccnc2)c2ccccc2n1,inactive
12,Cc1cccc(NC(=S)NC(=O)c2ccc(Br)o2)c1,inactive
13,CCCCOc1ccc(CN2C(=O)C(=O)c3cc(Br)cc(C)c32)cc1OC,1.16 µM (active)
14,O=C(COC(=O)c1ccc2c(c1)OCCO2)NCc1ccccc1,inactive
15,O=C1CC[C@@H]2CC3(C[C@@H]4CCN1[C@H]24)Nc1cc([N+](=O)[O-])ccc1NC3=NC1CCCCC1 (stereo not given in full),inactive
16,COc1ccc(N2C(=O)C3CCCN3C2c2cccs2)cc1 (stereo not given),inactive
17,O=C(COc1ccccc1F)Nc1ccc(C(=O)OCc2cc(=O)n3nc(C4CC4)sc3n2)cc1,inactive
18,O=S(=O)(Cc1nnnn1-c1ccccc1)c1ccccc1,inactive
19,O=C(O)Cc1ccc(-c2ccccc2)cc1,inactive
20,CC(C)=CCN1CCN(Cc2ccc(Oc3ncccn3)cc2)CC1CCO (stereo not given),inactive
21,CCc1cccc(CC)c1NC(=S)Nc1ccc2cn[nH]c2c1,inactive
22,COC(=O)CSc1nnc(NC(=O)CCc2ccccc2)s1,inactive
23,O=[N+]([O-])c1ccc(N(CCO)Cc2ccccc2)c([N+](=O)[O-])c1,inactive
24,COC(=O)c1ccccc1Oc1c(F)c(F)nc(N2CCOCC2)c1F,inactive
25,O=C(CCN1C(=O)[C@@H]2Cc3ccccc3CN2C1=O)NCCc1ccccc1,inactive
